Assay outcomes: PubChem, National Center for Advancing Translational Sciences (NCATS)
IL-1B inflam inh – qHTS for Inhibitors of Inflammasome Signaling: IL-1-beta AlphaLISA Primary Screen; THP-1 LPS/ATP IL-1B secretion, AlphaLISA, 16 h; hits give low values; activity change, % at 57.5 µM; actives 4.7% (n = 360,000); in the data active means activity change below about -50%; inconclusive means mostly about -30% to -49%
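THP-1 cells pretreated 1 hr with compounds (up to 57.5 uM final), then stimulated with LPS (250 ng/mL final) plus ATP (1.25 mM final); secreted IL-1B measured by AlphaLISA after 16 hr, decreased signal indicating inhibition.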
TDP1 block – qHTS Assay for Inhibitors of Tyrosyl-DNA Phosphodiesterase (TDP1); Tyrosyl-DNA phosphodiesterase 1 (Homo sapiens), Q9NUW8; recombinant TDP1, AlphaScreen DNA substrate cleavage; Potency, µM (series often up to 130 µM), without a hit: top-dose activity change, negative = inhibition, most hits filed as inhibitors; actives 0.28% (n = 350,000); further: potency means the concentration at half of the fitted maximal effect; nearly all actives have a fitted effect of over 40% in size
Target sequence (Q9NUW8 whole entry, looked up): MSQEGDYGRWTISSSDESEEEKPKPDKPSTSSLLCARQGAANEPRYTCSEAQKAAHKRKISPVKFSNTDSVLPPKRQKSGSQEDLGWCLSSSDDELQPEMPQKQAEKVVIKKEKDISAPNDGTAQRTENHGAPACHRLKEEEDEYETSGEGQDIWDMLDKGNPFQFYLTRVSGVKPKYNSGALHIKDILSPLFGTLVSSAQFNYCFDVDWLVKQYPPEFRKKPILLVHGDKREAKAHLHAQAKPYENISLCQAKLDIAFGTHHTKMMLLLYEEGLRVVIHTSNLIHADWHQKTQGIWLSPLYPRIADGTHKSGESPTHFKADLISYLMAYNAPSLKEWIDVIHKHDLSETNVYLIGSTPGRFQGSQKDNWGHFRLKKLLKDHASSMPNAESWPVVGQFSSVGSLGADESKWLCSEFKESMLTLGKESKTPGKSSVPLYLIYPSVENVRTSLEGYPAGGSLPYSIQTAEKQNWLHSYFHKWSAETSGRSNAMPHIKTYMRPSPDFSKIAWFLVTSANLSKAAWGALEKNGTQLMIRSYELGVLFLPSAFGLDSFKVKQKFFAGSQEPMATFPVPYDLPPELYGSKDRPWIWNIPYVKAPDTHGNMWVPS
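Recombinant E. coli-expressed Tdp1 (1 nM) preincubated with compound 15 min at RT, then 5'-biotin/3'-phosphotyrosine-FITC DNA substrate (15 nM) added for 5 min. AlphaScreen beads (10 ug/ml) added, 10 min RT; tyrosine-FITC cleavage read as signal loss.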
Giardia kill – Small Molecules that selectively kill Giardia lamblia: qHTS; activity change, % at 7.66 µM, hits read low; actives 0.15% (n = 340,000); Giardia lamblia trophozoite viability; AID 540267, 2011; in the data active means activity change below about -80%; inconclusive means between about -30% and that limit;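 further: parasites exposed to compound for two days anaerobically before the ATP read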
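Trophozoite viability was measured as ATP-dependent luminescence, read 15-30 min after reagent addition. Before that, parasites at 100 cells/well were exposed to compounds for 48 h, anaerobically, at 37 deg C.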
DT40 TDP1 no CPT – qHTS for Inhibitors of human tyrosyl-DNA phosphodiesterase 1 (TDP1): qHTS in cells in absence of CPT | AID 686978, 2013 | actives 15% (n = 420,000) | DT40 Tdp1-/- hTDP1 cells, no CPT, ATP luminescence, 48 h | Potency, µM (top dose mostly 46.2 µM), for the others: top-dose activity change, negative = growth inhibition, hits mostly inhibitors; further: potency means the concentration at half of the fitted maximal effect; nearly all actives have a fitted effect of over 55% in size
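DT40 Tdp1-/-;hTDP1 cells, no CPT (DMSO vehicle only), 400 cells/well; compounds pin-transferred; ≥48 hr, 37 °C; CellTiter-Glo 30 min RT dark, luminescence read.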
ELG1 repair inh – qHTS screen for small molecules that inhibit ELG1-dependent DNA repair in human embryonic kidney (HEK293T) cells expressing luciferase-tagged ELG1; HEK293T ELG1-luciferase reporter, luminescence, 16 h; DNA damage induced by 5-fluorouridine; Potency, µM (series often up to 46.1 µM), for the others: at the highest dose activity change, negative = inhibition, hits mostly inhibitors; actives 2.3% (n = 330,000); further: potency means the concentration at half of the fitted maximal effect; nearly all actives have a fitted effect of over 55% in size
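Reporter activity after DNA damage by 5-fluorouridine is monitored. Compound-treated cells incubate 16 hr at 37 °C, then ONE-Glo is added for 30 min before luminescence reading.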
DT40 TDP1 CPT – qHTS for Inhibitors of human tyrosyl-DNA phosphodiesterase 1 (TDP1): qHTS in cells in presence of CPT | actives 12% (n = 420,000) | chicken DT40 Tdp1-/-;hTDP1 cells + 20 nM CPT, ATP luminescence, 48 h | Potency, µM (doses to about 46.2 µM), for the others: at the top dose activity change, negative = growth inhibition, most hits filed as inhibitors | AID 686979, 2013; further: potency means the concentration at half of the fitted maximal effect; nearly all actives have a fitted effect of over 55% in size
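Cell growth measured by CellTiter-Glo luminescence after a minimum 48 h, 37 C compound exposure with 20 nM CPT in Tdp1-knockout DT40 cells stably expressing hTDP1, seeded 400/well; qHTS titration format.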
* = called active by the depositor; ? = inconclusive; / = no result given; ! = a repeat was not active; [ ] = dose if it differs, or a comment. Shown are actives, neighbours in structure and some others; about 19% of the full set was active somewhere. Unless noted, the call rests on the fitted dose curve; in most records, active means well fitted curve in the direction sought with a large enough effect; inconclusive means small, poorly fitted or top-dose-only effect, or another doubt; inactive means no such curve, though single readings can be large; an effect the other way counts as inactive or inconclusive. On the % scale 0 is the no-effect control and ±100 the full control effect.

SMILES	IL-1B inflam inh	TDP1 block	Giardia kill	DT40 TDP1 no CPT	ELG1 repair inh	DT40 TDP1 CPT
COc1ccc(NC(=O)c2c(NC(=O)CNCc3ccco3)sc3c2CCC3)c(OC)c1	-1	3%	5	21µM*	?	?
COc1ccc(NC(=O)CSc2nncn2C)c([N+](=O)[O-])c1	-1	2%	-3	3%	9%	1%
COc1ccc(N=Cc2nc(-c3ccccc3)oc2OC(C)=O)cc1	-9	1%	2	13µM*	?	?
CCCn1c(C(O)c2cc(OC)c(OC)c(OC)c2)nc2ccccc21 (stereo not given)	45	1%	-13	21µM*	2%	?
O=[N+]([O-])c1ccc2nc(N3CCCC3)sc2c1	-6	/	-24	18µM*	?	?
CC1(C)CC2CC(C)(CN2Cc2c(O)ccc3ccccc23)C1 (stereo not given)	-17	8%	-28	13µM*	6%	?
Cc1cc(NCCCN2CCOCC2)n2c(nc3ccccc32)c1C#N	-21	4%	-13	-22%	-9%	-2%
O=C(c1cn2ccccc2n1)N1CCCC(Nc2ccc(F)c(F)c2)C1 (stereo not given)	-12	4%	-16	-11%	0%	10%
O=C(NCc1ccc(Cl)cc1)c1ccc2c(Cl)c3c(nc2c1)CCCC3	/	5%	/	?	/	16µM*
O=c1c(Cc2ccc(F)cc2)c(O)ccn1Cc1cccc(Cl)c1	0	1%	-12	16µM*	?	?
CCC(=O)N1Cc2cc(C(=O)N(C)C)nc(-c3cccc(-c4cncnc4)c3)c2[C@@H]1CCO	11	/	/	-5%	/	0%
Cc1cc(C(=O)CCl)c(C)n1-c1cccc([N+](=O)[O-])c1	-100*	1%	-3	2.3µM*	4%	1.5µM*
COCCNC(=O)/C(C#N)=C/c1cccc(/C=C(\C#N)C(=O)NCCOC)c1	-99*	3%	5	12µM*	21µM*	5.8µM*
CC(C)(C)NC(=O)C(c1cccs1)N(Cc1ccc(F)cc1)C(=O)c1csnn1 (stereo not given)	-18	/	-11	?	-1%	?
CN(C)c1ccc(C(CNC(=O)Cc2cccc3ccccc23)N(C)C)cc1 (stereo not given)	-27	7%	23	?	?	-45%
O=C(c1ccco1)N1CCN(Cc2nc3ccc([N+](=O)[O-])cc3c(=O)n2-c2ccccc2F)CC1	70	4%	-2	8.2µM*	23µM*	?
CCOC(=O)c1c(NC(=O)/C=C/c2ccc(OCC)cc2)sc2c1CCC2	/	-5%[12.3 µM]	/	-13%	/	8%
CCCCCCCCCn1c2c(c(=N)c3c1CCC3)CCC2	-97*	4%	45	0.018µM*	?	0.058µM*
Cc1cc(C)n(-c2cccc(C(=O)NCC3Cc4cccc(-c5ccccn5)c4O3)c2)n1 (stereo not given)	/	/	/	12µM*	/	?
COc1cccc(-n2ccnc2SCC(=O)Nc2c(C)cc(C)cc2C)c1	/	10%	/	?	/	?
CC(=O)N1CCc2cc(S(=O)(=O)NC(Cc3ccccc3)C(=O)NCc3ccccc3)ccc21 (stereo not given)	/	0%	/	7%	/	1%
CCOC(=O)[C@H]1[C@H]2COc3ccc(Cl)cc3[C@@H]2N2C(=O)c3cc(F)c(F)cc3NC(=O)[C@@]12C	-72*	-1%	8	23µM*	-9%	?
Cc1cc(C)cc(-n2c(SCC(=O)N3CCC(C)CC3)nc3c([nH]c4ccccc43)c2=O)c1	/	2%	/	-8%	/	-3%
COc1ccc(/C(C)=N/NC(=O)CNC(=O)CCc2ccccc2)c(OC)c1	28	0%	-23	18µM*	-7%	?
CC(C)Oc1ccc(CNC(=O)c2ccc(NC(=O)c3nsc4ccccc34)cc2)cc1	/	-5%	/	18µM*	/	21µM*
SMILES	IL-1B inflam inh	TDP1 block	Giardia kill	DT40 TDP1 no CPT	ELG1 repair inh	DT40 TDP1 CPT
CN1CCN(c2nc(-c3cccc([N+](=O)[O-])c3)nc3ccccc23)CC1	/	/	-17	?	?	?
O=C(C[n+]1cc(-c2ccc(Cl)cc2)n2c1CCC2)Nc1nc(-c2ccc(F)cc2)cs1	-23	4%	5	18µM*	10%	?
CC(C)n1c(N2CCN(C(=O)Nc3ccc(Cl)cc3)CC2)nc2ccccc21	-23	-6%	0	-27%	-3%	-30%
Cc1ccc(-n2cccn2)c(CN2CCC(CO)(CCc3ccccc3)CC2)c1	-12	2%	8	?	-3%	-22%
CCN(c1ccc(OC)cc1)S(=O)(=O)c1nnc(NC(=O)c2ccccc2Cl)s1	-17	6%	-17	16µM*!	2%	?
Cc1ccc(NC(=O)C2CCN(S(=O)(=O)c3cccs3)CC2)cc1	-26	-6%	-5	?	-12%	?
CC/C=C(\C(=O)N[C@@H]1C(=O)N2C(C(=O)OCOC(=O)C(C)(C)C)=C(COC(N)=O)CS[C@H]12)c1csc(N)n1	/	/	/	-10%	/	-3%
O=S(=O)(c1ccc(-c2cnc(C3CC3)o2)cc1)N1CCN(c2cccc(Cl)c2)CC1	/	1%	/	3.3µM*	/	4.1µM*
OCCNc1ncnc2c1cnn2Cc1ccccc1	-14	/	36	7%	-1%	-9%
Cc1ccccc1CNC(=O)c1ccccc1SCC(=O)NCc1ccco1	-12	1%	-1	?	-5%	?
O=C(COC(=O)c1ccccc1F)NCc1ccc2c(c1)OCO2	-7	0%	-18	-1%	0%	-4%
